# From the supplement of paper PMC9135407
# Values joined by “and” are separate entries in the source; they are usually repeats but may differ in a detail not shown here. Equal entries are not always repeated. Structures can show the parent of a compound that is named as a salt. Screen size: about 5,800 compounds; about 620 (11%) showed activity. Only a selection was taken, and actives are over-represented in it overall. Values without a mark were called inactive.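 The calls were made as follows: active = score above a cut-off or among the top three wells of a plate; in these data no inactive exceeds 0.85.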
# Tested on: primary human hepatic stellate cells (donor 1)
# Experiment: scaled lipid accumulation score (0 = DMSO-like, 1 = nortriptyline-like); higher = stronger HSC inactivation (lipid re-accumulation), active = hit call of the paper
# Settings: 48 h
# [1] = library stock concentration: 1 mM
# [2] = library stock concentration: 80 uM
# [3] = library stock concentration: 400 uM
# [4] = library stock concentration: 2 mM
# [5] = library stock concentration: 3.33 mM
# [6] = library stock concentration: 10 mM
smiles,measurement,setting,value
COc1ccc2c(c1)c(CC(=O)NCCc1ccccc1)c(C)n2C(=O)c1ccc(Cl)cc1 [N-(2-phenylethyl)-Indomethacin amide],scaled lipid accumulation score,[1],0.049
O=c1ncn2nc(Sc3ccc(F)cc3F)ccc2c1-c1c(Cl)cccc1Cl,scaled lipid accumulation score,[2],0.019
same,scaled lipid accumulation score,[3],0.039
same,scaled lipid accumulation score,[4],0.129
same,scaled lipid accumulation score,[5],0.019
same,scaled lipid accumulation score,[6],≤ 0 and 0.119
C[C@@H](O)[C@H]1C(=O)N2C(C(=O)OCOC(=O)C(C)(C)C)=C(SC3CN(C4=NCCS4)C3)[C@H](C)[C@H]12 [Tebipenem Pivoxil],scaled lipid accumulation score,[5],≤ 0
same,scaled lipid accumulation score,[6],≤ 0
"O=P(O)(O)O[C@H]1[C@@H](O)[C@H](O)[C@@H](OP(=O)(O)O)[C@H](OP(=O)(O)O)[C@H]1O [D-myo-Inositol-2,4,5-triphosphate (sodium salt)]",scaled lipid accumulation score,[1],≤ 0
O=C1C(Cl)=C(N2C(=O)CCC2=O)C(=O)c2ccccc21 [MEK Inhibitor II],scaled lipid accumulation score,[5],0.073
CCCCCCCCCCCCCC(=O)OCC [Myristic Acid ethyl ester],scaled lipid accumulation score,[1],0.028
"COc1cc2c(Nc3ccc(Br)cc3F)ncnc2cc1OCC1CCN(C)CC1 [Vandetanib  (ZD6474, Zactima) (0.4 mM)]",scaled lipid accumulation score,[3],1.1 (active)
"COc1cc2c(Nc3ccc(Br)cc3F)ncnc2cc1OCC1CCN(C)CC1 [Vandetanib  (ZD6474, Zactima) (2 mM)]",scaled lipid accumulation score,[4],0.855 (active)
COc1cc2/c(=N/c3ccc(Br)cc3F)nc[nH]c2cc1OCC1CCN(C)CC1 [Vandetanib (ZD6474)],scaled lipid accumulation score,[6],0.754
"COc1cc2/c(=N/c3ccc(Br)cc3F)nc[nH]c2cc1OCC1CCN(C)CC1 [Vandetanib  (ZD6474, Zactima) (10 mM)]",scaled lipid accumulation score,[6],0.445
COc1cc2ncnc(Nc3ccc(O)c(Br)c3)c2cc1OC,scaled lipid accumulation score,[5],≤ 0
same,scaled lipid accumulation score,[6],≤ 0
COc1cc2ncnc(Nc3ccc(Cl)cc3F)c2cc1OC,scaled lipid accumulation score,[5],≤ 0
same,scaled lipid accumulation score,[6],≤ 0 and ≤ -0.001
C=CC(=O)N1CCC(Oc2cc3c(Nc4ccc(Cl)c(Cl)c4F)ncnc3cc2OC)CC1 [Poziotinib],scaled lipid accumulation score,[2],0.111
same,scaled lipid accumulation score,[3],0.281
same,scaled lipid accumulation score,[4],0.059
same,scaled lipid accumulation score,[6],0.72
COc1cc2c(Nc3ccc(Br)cc3F)ncnc2cc1OCC1CCN(C)CC1 [Vandetanib],scaled lipid accumulation score,[4],1.27 (active)
same,scaled lipid accumulation score,[6],1.66 (active)
COc1cc2ncnc(Nc3ccc(O)c(Br)c3)c2cc1OC [JAK3 Inhibitor II],scaled lipid accumulation score,[5],≤ 0
COc1cc2/c(=N/c3ccc(Br)cc3F)nc[nH]c2cc1OCC1CCN(C)CC1 [Vandetanib],scaled lipid accumulation score,[2],0.09
same,scaled lipid accumulation score,[3],0.381
COc1cc2c(Nc3ccc(Br)cc3F)ncnc2cc1OCC1CCN(C)CC1 [Vandetanib (ZD6474)],scaled lipid accumulation score,[5],1.18 (active)
COc1c2ccoc2nc2c(OC)c(OCC(O)C(C)(C)O)ccc12 (stereo not drawn) [Evoxine],scaled lipid accumulation score,,≤ 0
COc1ccc(CCN(C)CCCC(C#N)(c2ccc(OC)c(OC)c2)C(C)C)cc1OC (stereo not drawn) [Verapamil HCl],scaled lipid accumulation score,[5],0.332
same,scaled lipid accumulation score,[6],0.536
COc1ccc(CCN(C)CCCC(C#N)(c2ccc(OC)c(OC)c2)C(C)C)cc1OC (stereo not drawn) [Verapamil hydrochloride],scaled lipid accumulation score,[6],0.587
COc1ccc(CCN(C)CCCC(C#N)(c2ccc(OC)c(OC)c2)C(C)C)cc1OC (stereo not drawn) [Verapamil],scaled lipid accumulation score,library stock concentration: 4.4 mM,0.416
COc1ccc(CCN(C)CCCC(C#N)(c2ccc(OC)c(OC)c2)C(C)C)cc1OC (stereo not drawn) [Verapamyl hydrochloride],scaled lipid accumulation score,,0.545
O=C(O)Cc1c2ccccc2n2c1[nH]c(=O)c1ccccc12,scaled lipid accumulation score,[2],≤ -0.001
same,scaled lipid accumulation score,[3],≤ -0.001
same,scaled lipid accumulation score,[4],≤ -0.001
same,scaled lipid accumulation score,[6],≤ -0.001
CCCCC[C@H](O)/C=C/[C@H]1C(=O)C[C@H](O)[C@@H]1C/C=C\CCCC(=O)OC [Prostaglandin D2 methyl ester],scaled lipid accumulation score,[1],≤ 0
CNCc1cc(-c2ccccc2F)n(S(=O)(=O)c2cccnc2)c1,scaled lipid accumulation score,[5],0.046
same,scaled lipid accumulation score,[6],0.471
CC(C)=CCC/C(C)=C/CC/C(C)=C/CC[C@]1(C)CCc2c(C)c(O)c(C)c(C)c2O1 [.alpha.-Tocotrienol],scaled lipid accumulation score,[1],0.026
CCCc1c(OCC(O)COc2ccc3c(=O)cc(C(=O)O)oc3c2CCC)ccc(C(C)=O)c1O (stereo not drawn),scaled lipid accumulation score,[6],≤ -0.001
c1ccc2[nH]cnc2c1 [DRB (Benzimidazole)],scaled lipid accumulation score,library stock concentration: 15.7 mM,0.081
Clc1ccc(C2(c3ccc(-c4cn[nH]c4)cc3)CCNCC2)cc1 [listing 1 of 3 here],scaled lipid accumulation score,[4],0.95 (active)
same,scaled lipid accumulation score,[6],1.16 (active)
Clc1ccc(C2(c3ccc(-c4cn[nH]c4)cc3)CCNCC2)cc1 [listing 2 of 3 here],scaled lipid accumulation score,[2],0.375
same,scaled lipid accumulation score,[3],0.622
same,scaled lipid accumulation score,[6],0.425
Clc1ccc(C2(c3ccc(-c4cn[nH]c4)cc3)CCNCC2)cc1 [listing 3 of 3 here],scaled lipid accumulation score,[5],1.22 (active)
C[n+]1ccccc1C=NO [Pralidoxime mesylate],scaled lipid accumulation score,[6],0.016
O=C1C2CC3CC1CC(O)(C3)C2,scaled lipid accumulation score,[6],0.163
"N[C@H](C(=O)O)[C@H]1C[C@@H]1C(=O)O [(2S,1'S,2'S)-2-(carboxycyclopropyl)glycine]",scaled lipid accumulation score,[6],0.17
CCOC(=O)C1=C(COCCN)NC(C)=C(C(=O)OC)C1c1ccccc1Cl.O=S(=O)(O)c1ccccc1 (stereo not drawn) [Amlodipine besylate],scaled lipid accumulation score,[6],1.02 (active)
COC(=O)C1=C(C)NC(C)=C(C(=O)OCCSc2ccccc2)C1C (stereo not drawn),scaled lipid accumulation score,[6],0.111
same,scaled lipid accumulation score,library stock concentration: 13.8 mM,0.203
CCO/C(O)=C1\C(COCCN)=NC(C)=C(C(=O)OC)C1c1ccccc1Cl (stereo not drawn),scaled lipid accumulation score,[6],1.38 (active)
CCOC(=O)C1=C(C)NC(C)=C(C(=O)OC)C1c1cccc(Cl)c1Cl (stereo not drawn) [Felodipine] [listing 1 of 2 here],scaled lipid accumulation score,,0.05
same,scaled lipid accumulation score,[5],≤ 0
same,scaled lipid accumulation score,library stock concentration: 5.2 mM,0.028
same,scaled lipid accumulation score,[6],≤ 0
CCOC(=O)C1=C(COCCN)NC(C)=C(C(=O)OC)C1c1ccccc1Cl (stereo not drawn) [Amlodipine],scaled lipid accumulation score,[5],0.492
same,scaled lipid accumulation score,library stock concentration: 4.9 mM,≤ -0.006
same,scaled lipid accumulation score,[6],0.33
CCOC(=O)C1=C(C)NC(C)=C(C(=O)OC)C1c1cccc(Cl)c1Cl (stereo not drawn) [Felodipine] [listing 2 of 2 here],scaled lipid accumulation score,[6],0.931 (active)
CCCC(=O)OCOC(=O)C1=C(C)NC(C)=C(C(=O)OC)C1c1cccc(Cl)c1Cl (stereo not drawn) [Clevidipine Butyrate],scaled lipid accumulation score,[5],≤ 0
same,scaled lipid accumulation score,[6],≤ 0
CCOC(=O)C1=C(COCCN)NC(C)=C(C(=O)OC)C1c1ccccc1Cl (stereo not drawn) [Amlodipine besylate],scaled lipid accumulation score,library stock concentration: 3.5 mM,≤ 0
CCO/C(O)=C1\C(C)=NC(c2ccccc2)=C(C(=O)OCc2ccc([N+](=O)[O-])cc2)C1C#Cc1ccccc1 (stereo not drawn),scaled lipid accumulation score,[6],≤ 0
NC(=O)OCC(O)COc1ccc(Cl)cc1 (stereo not drawn) [Chlorphensin carbamate],scaled lipid accumulation score,,≤ 0
CCOc1c2c(c(OCC)c3ccccc13)C(=O)N(c1ccc(CC(=O)NS(=O)(=O)c3ccccc3)cc1)C2,scaled lipid accumulation score,[1],≤ 0
CCCCC/C=C\C/C=C\C/C=C\C/C=C\CCCCNC(=O)c1ccc(O)cc1,scaled lipid accumulation score,[1],≤ 0
"CCCCC(C)CC(O)/C=C/C1C(O)CC(O)C1CCCCCCC(=O)O (stereo not drawn) [17,20-dimethyl Prostaglandin F1.alpha.]",scaled lipid accumulation score,[1],≤ 0
Nc1cccc2c1CN(C1CCC(=O)NC1=O)C2=O (stereo not drawn) [Lenalidomide],scaled lipid accumulation score,[2],0.004
same,scaled lipid accumulation score,[3],0.005
same,scaled lipid accumulation score,[4],≤ -0.001
same,scaled lipid accumulation score,[6],≤ -0.001
Nc1cccc2c1CN(C1CCC(=O)NC1=O)C2=O (stereo not drawn) [Lenalidomide (CC-5013)],scaled lipid accumulation score,[5],0.003
same,scaled lipid accumulation score,[6],≤ 0
Nc1nc2[nH]cnc2c(=S)[nH]1 [Thioguanine],scaled lipid accumulation score,[6],≤ 0
same,scaled lipid accumulation score,library stock concentration: 12 mM,≤ 0
O=C(NCCCCCCNC(=O)ON=C1CCCCC1)ON=C1CCCCC1,scaled lipid accumulation score,[6],0.062
same,scaled lipid accumulation score,library stock concentration: 12.7 mM,0.056
CNC(=O)c1ccc(Nc2cc(Nc3ccccc3S(=O)(=O)C(C)C)c3cc[nH]c3n2)nc1,scaled lipid accumulation score,[2],0.027
same,scaled lipid accumulation score,[3],0.02
same,scaled lipid accumulation score,[4],0.04
same,scaled lipid accumulation score,[6],≤ 0
Cc1coc2c1C(=O)C(=O)c1c-2ccc2c(C)cccc12 [Tanshinone I],scaled lipid accumulation score,[5],≤ 0
same,scaled lipid accumulation score,[6],≤ 0
CCCCC/C=C\C/C=C\C/C=C\C/C=C\CCCC(=O)O [Arachidonic Acid],scaled lipid accumulation score,[1],≤ 0
"CCCCC/C=C\C/C=C\C/C=C\C/C=C\CCCC(=O)O [Arachidonic acid (20:4, n-6)]",scaled lipid accumulation score,[1],≤ -0.021
Cc1ccc(C(=O)Nc2cccc(C(F)(F)F)c2)cc1-c1ccc2nc(NCCN3CCOCC3)ncc2c1 [listing 1 of 2 here],scaled lipid accumulation score,[6],1.34 (active)
COc1ccc(N(C(=O)Oc2cc(C(=O)Nc3cccc(C(F)(F)F)c3)ccc2C)c2ccnc(Nc3ccc(N4CCN(C)CC4)cc3)n2)c(OC)c1,scaled lipid accumulation score,[2],0.07
same,scaled lipid accumulation score,[3],0.248
same,scaled lipid accumulation score,[4],0.495
same,scaled lipid accumulation score,[6],0.396
Cc1ccc(C(=O)Nc2cccc(C(F)(F)F)c2)cc1-c1ccc2nc(NCCN3CCOCC3)ncc2c1 [listing 2 of 2 here],scaled lipid accumulation score,[3],≤ -0.005
same,scaled lipid accumulation score,[4],0.748
CCCCCC(=O)/C=C/C=O [4-oxo-2-Nonenal],scaled lipid accumulation score,[1],≤ 0
COc1ccc(-c2cc(=O)c3c(O)cc(O)cc3o2)cc1 [Acacetin],scaled lipid accumulation score,,≤ 0
same,scaled lipid accumulation score,[6],≤ -0.027
Cc1cc(Nc2ncc(Cl)c(Nc3ccccc3S(=O)(=O)C(C)C)n2)c(OC(C)C)cc1C1CCNCC1,scaled lipid accumulation score,[5],0.582
same,scaled lipid accumulation score,[6],0.131
Cc1cc(Nc2ncc(Cl)c(Nc3ccccc3S(=O)(=O)C(C)C)n2)c(OC(C)C)cc1C1CCNCC1 [Ceritinib],scaled lipid accumulation score,[2],0.312
same,scaled lipid accumulation score,[3],0.357
same,scaled lipid accumulation score,[4],0.663
same,scaled lipid accumulation score,[6],≤ 0
